This note sets out measurements from PubChem BioAssay.

Test [1] can be described thus: E. coli DRC41 culture turbidity changes, primary screen, E. coli filamentation inducer project, strain DRC41, OD650, 48 h (AID 1152).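 Also: E. coli MC1000 strain DRC41 lacking acrAB efflux pump and sulA.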 The note with it: E. coli DRC41 (acrAB sulA), higher = more signal, called active from +8 up or from −8 down.
The nature of test [2]: small-molecule binders of probe aLefty1, primary screen, biochemical, small-molecule microarray, 635/667 nm fluorescence (AID 1153).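 Also: score merges spot fluorescence with signal-to-noise ratio from the scanned slide images.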 The note with it: higher = more signal.
Test [3] is described as follows: PSAC antagonists in infected red cells, primary screen, cell-based, P. falciparum Indochina, OD700, 1 h (AID 1154). The note with it: P. falciparum Indochina infected RBC osmotic lysis, higher = more signal, called active from +8 up or from −8 down.
A short description of test [4]: PSAC antagonists in infected red cells, primary screen, cell-based, P. falciparum Indochina, OD700, 2 h (AID 1155).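 Also: lysis reports solute entry through the parasite surface anion channel PSAC; channel blockers reduce lysis of infected cells.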 The note with it: P. falciparum Indochina infected erythrocytes, osmotic lysis OD700; higher = more signal, called active from +8 up or from −8 down.
Test [5] is described as follows: osmotic lysis modulators in infected erythrocytes, primary screen, PSAC antagonist project, cell-based, P. falciparum Indochina, OD700, 3 h (AID 1156). The settings on record: higher = more signal, called active from +8 up or from −8 down.
A short description of test [6]: PSAC antagonists in infected red cells, primary screen, cell-based, P. falciparum Indochina, OD700, 18 h (AID 1157). The note with it: P. falciparum Indochina infected erythrocytes, osmotic lysis OD700, 18 h; higher = more signal, called active from +8 up or from −8 down.
Test [7] in a line: modulators of S6 phosphorylation in cells, primary screen, cell-based, A549, cytoblot, luminescence, serum-stimulated (AID 1158).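 Also: serum-stimulated A549 lung adenocarcinoma cells; signal is phosphorylated S6 detected by cytoblot immunostaining with HRP secondary.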 The settings on record: A549 phospho-S6 cytoblot, 5 h, higher = more signal.
Test [8] addresses NADPH oxidase 2 (Homo sapiens) (UniProt P04839). Nature of the test: NOX2-dependent H2O2 signal modulators, primary screen, NOX inhibitor project, cell-based, HEK293-NOX2, PMA-stimulated, Amplex Red fluorescence (AID 1159). Also: test concentration not given here. The settings on record: 45 min, higher = more signal, called active from +8 up or from −8 down.
Test [9] has as its target NADPH oxidase 4 (Homo sapiens) (UniProt Q9NPH5). Nature of the test: NOX4-dependent H2O2 signal modulators, primary screen, NOX inhibitor project, cell-based, HEK293-NOX4, tetracycline-induced, Amplex Red fluorescence (AID 1160). The settings on record: 45 min, higher = more signal, called active from +8 up or from −8 down.
Test [10] addresses NADPH oxidase 5 (Homo sapiens) (UniProt Q96PH1). Briefly: NOX5-dependent H2O2 signal modulators, primary screen, NOX inhibitor project, cell-based, HEK293-NOX5, Amplex Red fluorescence (AID 1161). The note with it: HEK293-NOX5, ionomycin, 45 min, higher = more signal.

Calls of active or inactive are those of the source.

Sequence of NADPH oxidase 4 (Homo sapiens) (Q9NPH5 whole entry, looked up): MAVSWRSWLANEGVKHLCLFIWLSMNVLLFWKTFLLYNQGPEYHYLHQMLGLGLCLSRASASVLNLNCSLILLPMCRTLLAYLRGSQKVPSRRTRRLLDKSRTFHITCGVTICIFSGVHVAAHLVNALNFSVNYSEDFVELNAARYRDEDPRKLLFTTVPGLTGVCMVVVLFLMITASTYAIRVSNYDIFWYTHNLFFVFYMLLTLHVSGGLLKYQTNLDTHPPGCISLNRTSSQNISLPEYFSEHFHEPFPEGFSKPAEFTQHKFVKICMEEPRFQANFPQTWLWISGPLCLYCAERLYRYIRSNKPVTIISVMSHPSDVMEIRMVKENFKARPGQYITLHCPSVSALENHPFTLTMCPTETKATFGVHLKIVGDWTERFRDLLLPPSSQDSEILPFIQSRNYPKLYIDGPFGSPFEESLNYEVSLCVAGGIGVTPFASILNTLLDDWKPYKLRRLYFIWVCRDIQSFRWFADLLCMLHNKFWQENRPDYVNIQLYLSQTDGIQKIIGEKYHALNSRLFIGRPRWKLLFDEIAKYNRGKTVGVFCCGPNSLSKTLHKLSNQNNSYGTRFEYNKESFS
Sequence of NADPH oxidase 5 (Homo sapiens) (Q96PH1 whole entry, looked up): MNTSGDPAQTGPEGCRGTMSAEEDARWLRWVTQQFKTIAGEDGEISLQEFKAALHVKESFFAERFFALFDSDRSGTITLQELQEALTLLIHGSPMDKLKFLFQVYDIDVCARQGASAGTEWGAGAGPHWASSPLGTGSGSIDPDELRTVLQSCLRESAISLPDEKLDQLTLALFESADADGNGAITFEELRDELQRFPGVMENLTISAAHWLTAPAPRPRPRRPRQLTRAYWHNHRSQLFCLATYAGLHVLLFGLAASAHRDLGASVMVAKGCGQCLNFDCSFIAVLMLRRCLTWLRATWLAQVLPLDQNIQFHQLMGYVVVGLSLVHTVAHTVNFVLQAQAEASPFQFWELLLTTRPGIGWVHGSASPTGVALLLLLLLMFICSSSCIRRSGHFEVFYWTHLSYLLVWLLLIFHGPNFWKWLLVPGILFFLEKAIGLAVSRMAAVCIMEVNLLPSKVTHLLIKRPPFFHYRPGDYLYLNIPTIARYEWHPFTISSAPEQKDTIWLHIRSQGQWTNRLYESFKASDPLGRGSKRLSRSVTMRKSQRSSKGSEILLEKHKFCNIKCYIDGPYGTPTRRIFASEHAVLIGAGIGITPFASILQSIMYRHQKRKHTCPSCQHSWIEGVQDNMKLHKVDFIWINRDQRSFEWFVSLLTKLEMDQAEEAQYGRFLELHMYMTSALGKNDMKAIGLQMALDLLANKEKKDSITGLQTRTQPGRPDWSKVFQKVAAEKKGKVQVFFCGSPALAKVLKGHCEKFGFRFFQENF
Sequence of NADPH oxidase 2 (Homo sapiens) (P04839 whole entry, looked up): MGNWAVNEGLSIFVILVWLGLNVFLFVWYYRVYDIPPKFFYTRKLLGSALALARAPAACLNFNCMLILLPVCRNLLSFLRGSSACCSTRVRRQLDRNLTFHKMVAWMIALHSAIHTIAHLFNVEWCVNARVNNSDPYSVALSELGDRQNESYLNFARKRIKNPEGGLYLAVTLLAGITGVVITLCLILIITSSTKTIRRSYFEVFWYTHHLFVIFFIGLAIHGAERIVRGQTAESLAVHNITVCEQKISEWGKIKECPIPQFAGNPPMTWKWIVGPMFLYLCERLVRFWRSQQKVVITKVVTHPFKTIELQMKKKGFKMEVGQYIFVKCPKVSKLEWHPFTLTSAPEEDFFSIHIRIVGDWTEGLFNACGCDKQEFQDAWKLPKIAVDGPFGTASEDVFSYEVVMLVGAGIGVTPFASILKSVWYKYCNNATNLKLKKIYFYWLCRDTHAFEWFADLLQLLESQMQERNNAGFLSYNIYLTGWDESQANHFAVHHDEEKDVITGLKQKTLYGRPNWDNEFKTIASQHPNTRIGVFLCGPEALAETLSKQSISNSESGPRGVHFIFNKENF

On to `[N-]=[N+]=NCc1ccccc1[C@@H]1OC(c2ccc(OCCCO)cc2)=N[C@]1(Cc1ccccc1)C(N)=O`, for which the z-score in [1] was -0.451 (inactive); in test [3], 21.9 (active); in test [4], 4.7 (inactive); in test [5] it was 2.64 (inactive); in test [6], 1.03 (inactive); in test [7] it was 0.929. Moreover, the z-score in [8] is -2.06 (inactive); in test [9], 0.76 (inactive); in [10], -2.22. Further, in [2], the composite z-score is 0.0429.
Regarding `COC(=O)[C@@]1(Cc2ccc(OC)cc2)[C@H]2c3cc(C(=O)N(C)C)n(C)c3C[C@H]2CN1C(=O)c1ccccc1`, the z-score is -2.89 (inactive) in test [1]; 1.98 (inactive) in [3]; 0.451 (inactive) in [4]; 1.07 (inactive) in [5]; 1.16 (inactive) in test [6]; 0.775 in [7]. Moreover, the z-score is 1.12 (inactive) in test [8], 1.77 (inactive) in [9] and 2.16 in [10]. For the same compound, the composite z-score in test [2] stood at 1.56.
With `CC(C)(C)OC(=O)CC[C@]1(C(=O)N2CCOCC2)N=C(c2ccc(OCCCO)cc2)O[C@H]1c1ccccc1N=[N+]=[N-]`, the z-score was 1.52 (inactive) in test [1]; 33 (active) in test [3]; 31.2 (active) in [4]; 1.75 (inactive) in test [5]; 2.8 (inactive) in [6]; -0.435 in test [7]. Also, the z-score in test [8] was -1.71 (inactive); in [9], -0.279 (inactive); in test [10], -1.94. Moreover, in test [2], the composite z-score was 0.171.
For the compound `CN1C(=O)C2C=CC(C(O)C3CC=CCC3)N(N(c3ccccc3)c3ccccc3)C2C1=O` (stereo not given), the z-score in [1] was -0.866 (inactive); in test [3] it was 0.19 (inactive); in test [4], 1.01 (inactive); in test [5], -0.255 (inactive); in test [6], 1.29 (inactive); in test [7], -0.496. For the same compound, the z-score is -0.625 (inactive) in [8], 0.21 (inactive) in test [9] and 0.224 in test [10]. The compound further came in with a composite z-score in [2] of 0.329.
With `CCC(CC)C(O)C1C=CC2C(=O)NC(=O)C2N1Nc1ccccn1` (stereo not given), the z-score in test [1] was -0.613 (inactive); in test [3], 0.146 (inactive); in test [4], 0.519 (inactive); in test [5], -0.02 (inactive); in test [6], 0.973 (inactive); in test [7] it was -0.534. Further, the z-score is -1.58 (inactive) in test [8], -2.05 (inactive) in [9] and -1.52 in test [10]. The compound further came in with a composite z-score in test [2] of 0.158.
With `CCC[C@@H]1C[C@@]1(CCC)[C@@H](NC(=O)c1ccccc1)c1cccc(Cl)c1`, the z-score was -1 (inactive) in test [1]; 0.534 (inactive) in test [3]; 0.364 (inactive) in test [4]; 0.277 (inactive) in [5]; 0.839 (inactive) in test [6]; -0.841 in [7]. The results for the z-score in test [8], in [9] and in test [10] were 0.46 (inactive), -0.107 (inactive) and 0.328, respectively. Also, the composite z-score in test [2] amounted to 2.15.
Consider `COCCOC(=O)N1C(=O)[C@@]2(c3cc(C#CCNC(N)=O)ccc31)[C@H](C(=O)Nc1nc3ccccc3s1)[C@H]1C(=O)O[C@H](c3ccccc3)[C@H](c3ccccc3)N1[C@@H]2c1ccc(OCCO)cc1`, for which the z-score in test [1] was -0.537 (inactive); in [3], 2.48 (inactive); in test [4], 1.23 (inactive); in test [5], 0.0531 (inactive); in test [6], 0.559 (inactive); in test [7], -0.0692. In addition, the z-score in test [8] is 1.42 (inactive); in test [9], 1.19 (inactive); in test [10], 1.4. Further, the composite z-score in test [2] amounted to 0.729.
As to `O=C1C[C@]2(c3ccc([N+](=O)[O-])cc3)C(=O)N(CC(F)(F)F)c3cc(CO)ccc3[C@H]2N1C1CCCCC1`, the z-score in test [1] was 0.983 (inactive); in test [3], -0.524 (inactive); in test [4], 0.345 (inactive); in test [5], 0.503 (inactive); in test [6], 0.133 (inactive); in test [7] it was -0.116. The z-score in [8] is -0.502 (inactive); in test [9], 0.00678 (inactive); in test [10], 0.428. The same compound had a composite z-score in test [2] of -0.233.
For `CN(C)C(=O)[C@]1(Cc2ccccc2N=[N+]=[N-])N=C(c2ccc(OCCCO)cc2)O[C@@H]1c1ccccc1N=[N+]=[N-]`, the z-score is 1.02 (inactive) in [1]; 30.7 (active) in test [3]; 25.6 (active) in test [4]; 1.15 (inactive) in test [5]; 7.43 (inactive) in [6]; 2.53 in test [7]. The figures for the z-score in [8], in test [9] and in test [10] were -1.59 (inactive), 0.482 (inactive) and 0.199, respectively. The same compound came in with a composite z-score in test [2] of 0.431.
For the compound `O=C(c1ccccc1)N1C(=O)[C@@]2(Cc3ccccc31)N=C(c1ccc(OCCCO)cc1)O[C@H]2c1ccccc1`, the z-score is -0.632 (inactive) in [1]; 14.6 (active) in test [3]; 2.37 (inactive) in [4]; 3.04 (inactive) in test [5]; 1.03 (inactive) in test [6]; -0.256 in [7]. The values for the z-score in [8], in [9] and in [10] were -0.595 (inactive), -0.0485 (inactive) and -1.74, respectively. Further, the composite z-score in [2] was found to be 0.554.
As to `C[N+](C)(C)CCCC[C@@H]1NC(=O)[C@H]2C[C@@H](C(=O)NCCCCCCNC(=O)CS)[C@@H](c3cccc(OCCO)c3)N2C1=O`, the z-score in test [1] is 0.415 (inactive); in [3], 3.29 (inactive); in test [4], 0.679 (inactive); in test [5], 1.8 (inactive); in [6], 0.0805 (inactive); in [7], 0.0934. Moreover, the z-score in test [8] was 1.18 (inactive); in [9], 0.639 (inactive); in [10], 1.24. The same compound yielded a composite z-score in [2] of 0.0774.
For `C=C(COC)/C(=C/C[C@H](OC(C)=O)c1ccc(CO)o1)c1cc(C(=O)OC)ccc1OC`, the z-score is 0.506 (inactive) in [1]; 1.25 (inactive) in [3]; -2.29 (inactive) in test [4]; 0.672 (inactive) in test [5]; -2.07 (inactive) in test [6]; 0.873 in [7]. For the same compound, the z-score in test [8] is -1.85 (inactive); in test [9], -1.92 (inactive); in test [10] it was -1.14. The compound further gave a composite z-score in [2] of -0.193.
